Only some compounds are listed: those with a hit (about 7.4% of all), similar ones and a draw of the others.
hNpr1 antagonist = human Npr1 receptor antagonism. HEK293 hNpr1 GloSensor cGMP, ANP-stimulated luminescence. 1.6% of 76,000 active. P16066. Potency, µM (series often up to 46.3 µM), inactives show top-dose activity change, negative = inhibition, actives largely listed as inhibitors; calls by dose curve; also: % is scaled to controls: 0 for no effect and ±100 for the full control effect; nearly all actives have a fitted effect of over 60% in size
Target sequence (P16066 whole entry, looked up): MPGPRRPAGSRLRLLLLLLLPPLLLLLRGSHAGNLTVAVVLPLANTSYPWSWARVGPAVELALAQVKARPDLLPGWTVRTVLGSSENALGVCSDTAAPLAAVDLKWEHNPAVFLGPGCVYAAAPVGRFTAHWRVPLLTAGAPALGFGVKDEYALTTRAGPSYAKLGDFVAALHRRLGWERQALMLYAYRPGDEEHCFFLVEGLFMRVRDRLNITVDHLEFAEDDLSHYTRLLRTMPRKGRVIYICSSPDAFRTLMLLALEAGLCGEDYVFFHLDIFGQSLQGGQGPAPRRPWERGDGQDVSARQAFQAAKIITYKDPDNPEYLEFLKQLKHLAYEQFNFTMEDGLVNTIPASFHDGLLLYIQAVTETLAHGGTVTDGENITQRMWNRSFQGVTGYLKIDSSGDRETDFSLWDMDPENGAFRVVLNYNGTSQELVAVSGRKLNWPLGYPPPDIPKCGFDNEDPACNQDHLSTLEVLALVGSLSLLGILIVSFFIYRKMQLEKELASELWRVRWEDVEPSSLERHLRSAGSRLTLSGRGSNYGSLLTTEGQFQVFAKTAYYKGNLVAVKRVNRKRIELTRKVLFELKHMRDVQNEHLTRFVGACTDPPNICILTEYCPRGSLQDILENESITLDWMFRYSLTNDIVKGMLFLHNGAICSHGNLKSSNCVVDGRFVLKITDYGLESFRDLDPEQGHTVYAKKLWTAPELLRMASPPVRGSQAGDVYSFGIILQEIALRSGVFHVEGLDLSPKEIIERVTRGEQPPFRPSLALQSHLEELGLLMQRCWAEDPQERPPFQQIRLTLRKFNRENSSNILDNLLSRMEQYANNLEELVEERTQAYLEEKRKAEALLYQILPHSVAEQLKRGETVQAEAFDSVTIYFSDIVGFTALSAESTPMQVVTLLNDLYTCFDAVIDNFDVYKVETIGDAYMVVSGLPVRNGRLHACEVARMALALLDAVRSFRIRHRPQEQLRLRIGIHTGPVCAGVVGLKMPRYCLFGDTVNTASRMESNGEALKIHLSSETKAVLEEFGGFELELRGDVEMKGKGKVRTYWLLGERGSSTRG
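HEK293 cells stably expressing human Npr1 and cGMP GloSensor pGS-40F, loaded 2 h with 2% GloSensor reagent, given compound 30 min at room temperature. Luminescence read before and 20 min after 0.1 nM hNppA.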
HEK cytotox = HEK 293 cell cytotoxicity; HEK 293 viability, ATP luminescence (CellTiter-Glo), 48-72 h; Potency, µM (series often up to 115 µM), inactives show at the top dose activity change, negative = cytotoxicity, actives largely listed as inhibitors; 6.6% of 94,000 active; AID 1345083; also: % is scaled to controls: 0 for no effect and ±100 for the full control effect; nearly all actives have a fitted effect of over 60% in size
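HEK 293 cells at 250 cells/well were exposed to compounds by pintool transfer for 48 or 72 hr at 37 degree Celsius, 5% CO2. Viability was read as ATP-coupled luminescence with CellTiter-Glo after 10 min at room temperature.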
NIH3T3 tox = cytotoxic compounds in NIH 3T3 cells | NIH 3T3 viability, CellTiter-Glo ATP luminescence, 48-72 h | Potency, µM (top dose mostly 96.7 µM), without a hit: at the highest dose activity change, negative = cytotoxicity, hits mostly inhibitors | 4.3% of 94,000 active; also: % is scaled to controls: 0 for no effect and ±100 for the full control effect; nearly all actives have a fitted effect of over 55% in size
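Mouse fibroblast NIH 3T3 cells, 400 per well, received compound via pintool and were incubated for 48 or 72 hr prior to CellTiter-Glo ATP luminescence measurement.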
FLuc inh = inhibitors of firefly (Photinus pyralis) luciferase | purified P. pyralis luciferase, luminescence, biochemical | AID 1347043 | Potency, µM (doses to about 115 µM), usual class: inhibitors | P08659 | 2.5% of 76,000 active; also: % is scaled to controls: 0 for no effect and ±100 for the full control effect; nearly all actives have a fitted effect of over 65% in size
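FLuc 10nM, D-luciferin 10uM, ATP 10uM, Mg acetate 10mM, Tris acetate pH 7.5, Tween/BSA; cpd qHTS; enzyme added last; CCD luminescence.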
SNCA viab count = counter-screen for SNCA expression inhibitors: cell viability | HEK-293-SNCA-luc viability, GF-AFC fluorescence, 24 h | Potency, µM (titrated, usually from 57.1 µM), for inactives: at the highest dose activity change, negative = cytotoxicity, most hits filed as cytotoxic | 0.12% of 150,000 active | AID 1671193;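 also: 0% = DMSO-treated cells and -100% = medium-only wells without cells; nearly all actives have a fitted effect of over 30% in size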
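HEK-293-SNCA-luc cells (1500/well) plated 24 h, then exposed 24 h to a dilution series; GF-AFC added 30 min at 37C, fluorescence 405/540 nm; normalised to medium-only and DMSO wells, Hill fit.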
SNCA expr inh = inhibitors of alpha-synuclein (SNCA) gene expression. HEK-293 SNCA-luciferase knock-in, luminescence, 24 h. Potency, µM (series often up to 57.2 µM), for inactives: top-dose activity change, negative = inhibition, usual class: inhibitors. 0.17% of 140,000 active. AID 1671194;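 also: plate controls were DMSO cells for no effect and cell-free wells for full effect; nearly all actives have a fitted effect of over 45% in size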
Npr1 antag conf = confirmation of human Npr1 natriuretic peptide receptor antagonists; shares compounds with hNpr1 antagonist; HEK293 hNpr1 cGMP GloSensor luminescence, ANP-stimulated; Potency, µM (series often up to 57.6 µM), for the others: at the top dose activity change, negative = inhibition, hits mostly inhibitors; 76% of 1,400 active; AID 1347044; calls by dose curve; also: nearly all actives have a fitted effect of over 70% in size
NPR2 antag = antagonizes human Npr2, subtype selectivity check | shares compounds with hNpr1 antagonist | HEK293 hNpr2 GloSensor cGMP luminescence, CNP-stimulated | Potency, µM (doses to about 57.6 µM), without a hit: at the top dose activity change, negative = inhibition, usual class: inhibitors | 67% of 1,400 active | AID 1347046; calls by dose curve; also: nearly all actives have a fitted effect of over 70% in size
FLuc counter = FLuc enzyme inhibition, Npr1 counter-screen; shares compounds with hNpr1 antagonist; purified FLuc enzyme, luminescence, Km substrate; Potency, µM (doses to about 57.6 µM), inactives show top-dose activity change, negative = inhibition, usual class: inhibitors; 0.7% of 1,400 active; also: 0% is about no effect
GloSensor ctrl = reduces cGMP signal in GloSensor control cells. shares compounds with hNpr1 antagonist. HEK293 GloSensor cGMP, SNP-stimulated, luminescence. Potency, µM (top dose mostly 57.6 µM), for inactives: at the highest dose activity change, negative = inhibition, most hits filed as inhibitors. 69% of 1,400 active; calls by dose curve; also: % is scaled to controls: 0 for no effect and ±100 for the full control effect; nearly all actives have a fitted effect of over 70% in size
An asterisk follows results filed as active; i = inactive; ? = inconclusive; / = no result given; [ ] = another dose, or the depositor's remark. Unless noted, calls follow the shape of the dose curve; as a rule, active = well fitted curve in the direction sought with a large enough effect; inconclusive = small, poorly fitted or top-dose-only effect, or another doubt; inactive = no such curve, though single readings can be large; an effect the other way counts as inactive or inconclusive. Potency is read from the fitted curve at half-maximal effect.

SMILES | hNpr1 antagonist | HEK cytotox | NIH3T3 tox | FLuc inh | SNCA viab count | SNCA expr inh | Npr1 antag conf | NPR2 antag | FLuc counter | GloSensor ctrl
COC(=O)N1CCCCC(NC(=O)CCCc2nc(-c3ccccc3C)no2)C1 (stereo not given) | 13µM* | 35µM* | ? | i | -19% | -29% | 17µM* | 19µM* | -1% | 19µM*
CCN(CC)C(=O)CCC1CCN(c2cc(NC3CC3)ncn2)CC1 | ? | -12% | -23% | i | -4% | ? | / | / | / | /
CC(=O)N1CCC(Cc2ccc(C(=O)NC3CCN(Cc4ccccc4)CC3)cc2)CC1 | 11µM* | ? | ? | i | 3% | 0% | 24µM* | ? | 1% | 24µM*
CN(C)C(=O)c1ccc2nccn2c1 | / | i | i | / | 2%[87.6 µM] | -16%[87.6 µM] | / | / | / | /
Cc1ccccc1C(=O)N1CCc2[nH]nc(C(=O)NCCCc3ccccc3)c2C1 | -25% | ? | ? | i | -7% | 0% | / | / | / | /
COC(=O)[C@@H]1Cc2ncn(Cc3ccc(Cl)cc3)c2CN1C(=O)c1cccs1 | -22%[70.6 µM] | -10%[172 µM] | ? | i | -14%[87.6 µM] | -24%[87.6 µM] | -22%[86.2 µM] | -24%[86.2 µM] | 2%[86.2 µM] | 5%[86.2 µM]
O=C(NC1CCCc2c1[nH]c1ccc(Cl)cc21)c1ccco1 (stereo not given) | -8% | -84% | ? | i | -12% | ? | / | / | / | /
COc1cccc(CNC(=O)c2nc3sccn3c2-c2cccc(OC)c2)c1 | / | ? | ? | / | -7% | 19% | / | / | / | /
CN(Cc1ccc(-c2ccccc2)cc1)C(=O)Nc1ccc(Cl)cc1 | ? | ? | ? | ? | -11% | -5% | / | / | / | /
O=C(Cc1c[nH]c2ncc(-c3ccccc3C(F)(F)F)cc12)N1CCOCC1 | 2µM* | ? | ? | i | -8%[87.6 µM] | 5%[87.6 µM] | 4.4µM* | 8.9µM* | 1%[86.2 µM] | 4µM*
Cc1ccccc1-c1cnc2[nH]cc(CC(=O)NCc3ccccc3)c2c1 | 13µM* | ? | -21%[138 µM] | i | -5%[87.6 µM] | ? | 25µM* | 25µM* | 0%[86.2 µM] | 14µM*
O=C(NCc1ccccc1)c1ccc2c(c1)OCCN(c1ccccc1)C2 | ? | ? | ? | i | -24%[87.6 µM] | ? | ? | ? | -1%[86.2 µM] | ?
CCCNC(=O)c1cc(-c2ccc(F)cc2)cn1C | ? | -24% | -32% | i | -1% | 7% | -27% | -7% | -1% | -26%
CCN1C(=O)Cc2ccccc2C1C(=O)NCc1ccccc1Br (stereo not given) | -23% | -19% | -6% | i | 6% | 27% | -29% | ? | -14% | -9%
CC(C)c1ccc(CN2CCc3ncc(C(=O)NCc4ccccc4)n3CC2)cc1 | 28µM* | 28µM* | ? | i | -26%[87.6 µM] | ? | 25µM* | 31µM* | -2%[86.2 µM] | 22µM*
Cc1cnccc1CN(C)C(=O)c1cc(COc2ccc(-n3cncn3)cc2)on1 | 7.1µM* | ? | ? | i | -1% | 4% | 5.4µM* | 9.7µM* | 0% | 5.4µM*
CCCn1cc(C(=O)NCC2COc3cc(OC)ccc3C2)c(C)n1 (stereo not given) | 11µM* | ? | ? | i | -5% | ? | 19µM* | 22µM* | -1% | 19µM*
CCCNC(=O)NCC1Cn2cccc2CN1Cc1ccccc1 (stereo not given) | -1% | ? | ? | i | 10% | -2% | / | / | / | /
Cc1nc(N2CCC(NC(=O)c3nccc4ccccc34)CC2)cc(C(F)(F)F)n1 | 11µM* | ? | ? | i | 4% | -2% | 19µM* | 17µM* | 0% | 14µM*
COc1ccc(C(=O)Nc2ccc3c(c2)CN(Cc2ccc(F)cc2)C(=O)C(C)O3)c(OC)c1 (stereo not given) | ? | 32µM* | ? | i | ? | ? | 24µM* | ? | 2% | 24µM*
Cc1nn2c(c1-c1ccccc1-c1ccccc1)N(Cc1ccccc1)CCC2 | 14µM* | ? | 13µM* | i | ? | ? | 6.3µM* | 8.9µM* | -8%[86.2 µM] | 4µM*
COc1cc(F)cc(-c2cnc3[nH]cc(CC(=O)N4CCOCC4)c3c2)c1 | 6.3µM* | ? | ? | i | ? | -12%[87.6 µM] | 3.1µM* | 18µM* | ? | 7.9µM*
CCOc1ccc(C(=O)NC2CCN(c3cnn(CC)c(=O)c3)CC2)cc1 | -11% | -5% | 28µM* | i | -16% | 10% | -7% | -22% | 1% | ?
Cn1cc(-c2ccc(O)c(F)c2)c2nc(COc3ccc(Cl)cc3)cn2c1=O | 14µM* | 32µM* | 32µM* | i | -18%[87.6 µM] | -8%[87.6 µM] | 31µM* | 31µM* | ? | 28µM*
COc1ccc(S(=O)(=O)N[C@H]2C[C@@H](c3nc(-c4ccc5c(c4)OCO5)no3)N(C)C2)cc1 | ? | ? | ? | i | -28% | 6% | / | / | / | /
Cc1noc2c(Nc3ccncc3)cc(-c3ccc(F)cc3)nc12 | 12%[70.6 µM] | ? | ? | i | 1%[87.6 µM] | 1%[87.6 µM] | / | / | / | /
COc1ccc(-c2cc(N3CCCN(C(=O)c4cccc(Cl)c4)CC3)n[nH]2)cc1 | ? | ? | ? | i | -4% | ? | 24µM* | 14µM* | 3% | -1%

High-throughput results: PubChem BioAssay, National Center for Advancing Translational Sciences (NCATS)
